The structures appear in SMILES notation. For some of these results: Results with a measured potency or affinity are listed apart.

What all share (set-up): scale not given: direction of the effect not stated beside the values
In experiment [1] the target is Protein translocase subunit SecA (Escherichia coli (strain K12)) (UniProt P10408). As to the kind of experiment: Assay to Identify E. coli SecA ATPase Inhibitors. The note with it: 30 µM. Format: functional.
Experiment [2] addresses T1, Ubiquitin-activating enzyme e1, putative (Leishmania donovani (strain BPK282A1)) (UniProt E9BSI1).
T1 sequence (whole entry): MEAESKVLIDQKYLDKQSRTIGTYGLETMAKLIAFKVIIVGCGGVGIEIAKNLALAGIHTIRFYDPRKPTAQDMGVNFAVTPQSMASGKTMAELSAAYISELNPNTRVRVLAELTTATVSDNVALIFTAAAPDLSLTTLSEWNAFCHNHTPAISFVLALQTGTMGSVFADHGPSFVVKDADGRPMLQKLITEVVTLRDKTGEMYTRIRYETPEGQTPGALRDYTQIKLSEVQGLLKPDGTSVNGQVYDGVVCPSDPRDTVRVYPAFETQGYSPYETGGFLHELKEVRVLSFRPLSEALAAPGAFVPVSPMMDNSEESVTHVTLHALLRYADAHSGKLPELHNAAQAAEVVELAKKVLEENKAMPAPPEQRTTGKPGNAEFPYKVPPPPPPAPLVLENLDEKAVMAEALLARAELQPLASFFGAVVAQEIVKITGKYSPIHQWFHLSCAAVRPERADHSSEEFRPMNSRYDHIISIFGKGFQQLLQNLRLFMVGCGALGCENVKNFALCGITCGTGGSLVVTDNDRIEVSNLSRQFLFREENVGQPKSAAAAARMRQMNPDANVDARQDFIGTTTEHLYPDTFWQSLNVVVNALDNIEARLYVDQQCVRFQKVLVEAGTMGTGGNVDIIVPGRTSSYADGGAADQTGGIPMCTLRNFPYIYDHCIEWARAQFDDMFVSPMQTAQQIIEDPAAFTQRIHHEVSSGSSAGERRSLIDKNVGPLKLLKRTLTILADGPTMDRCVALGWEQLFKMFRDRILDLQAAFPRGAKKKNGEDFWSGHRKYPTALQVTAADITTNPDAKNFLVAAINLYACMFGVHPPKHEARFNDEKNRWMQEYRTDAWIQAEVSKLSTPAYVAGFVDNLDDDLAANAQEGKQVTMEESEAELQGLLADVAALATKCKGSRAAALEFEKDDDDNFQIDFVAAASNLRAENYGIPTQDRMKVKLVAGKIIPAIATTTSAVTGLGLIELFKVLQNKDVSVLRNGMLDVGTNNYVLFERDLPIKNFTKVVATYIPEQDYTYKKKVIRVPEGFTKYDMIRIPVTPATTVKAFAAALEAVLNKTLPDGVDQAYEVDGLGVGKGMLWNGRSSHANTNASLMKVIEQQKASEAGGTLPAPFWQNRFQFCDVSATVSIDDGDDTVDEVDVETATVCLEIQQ
As to the kind of experiment: Leishmania donovani Ubiquitin Activating Enzyme (LdE1). The class given is functional. The note with it: 30 µM.

In experiment [3] the target is AMP-activated protein kinase, AMPK (Homo sapiens) (UniProt P54646+O43741+P54619+Q9UGJ0+Q9Y478+Q13131+Q9UGI9). In words: AMP-dependent Kinase enzyme assay. An in vitro enzyme assay that detects ADP turnover that is directly proportional to AMPK activity. This uses naive AMPK that is activated during the assay with MK-8722. The class given is functional. The note with it: 30 µM.

The target of experiment [4] is Sialic acid-binding Ig-like lectin 9 (Homo sapiens) (UniProt Q9Y336). As to the kind of experiment: Hs-Siglec9 ALPHAscreen SOP 20170721. The note with it: 10 µM. For orientation: In Alpha technology, singlet oxygen from a donor bead excites a nearby acceptor bead.
Sequence of Sialic acid-binding Ig-like lectin 9 (Homo sapiens) (Q9Y336 whole entry): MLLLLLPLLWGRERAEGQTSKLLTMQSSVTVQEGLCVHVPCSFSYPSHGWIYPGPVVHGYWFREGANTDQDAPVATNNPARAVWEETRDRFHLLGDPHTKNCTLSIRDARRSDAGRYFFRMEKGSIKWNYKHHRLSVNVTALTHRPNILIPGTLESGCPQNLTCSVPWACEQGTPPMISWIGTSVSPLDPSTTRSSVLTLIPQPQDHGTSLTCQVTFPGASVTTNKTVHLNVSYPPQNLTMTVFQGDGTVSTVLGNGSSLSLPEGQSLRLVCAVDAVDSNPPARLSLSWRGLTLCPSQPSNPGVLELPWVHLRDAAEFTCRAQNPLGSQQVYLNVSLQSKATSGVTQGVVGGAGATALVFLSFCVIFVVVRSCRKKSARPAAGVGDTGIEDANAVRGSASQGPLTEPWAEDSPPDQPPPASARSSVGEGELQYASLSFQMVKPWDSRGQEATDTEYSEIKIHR
Experiment [5] concerns Trypanosoma cruzi. In words: Trypanosoma cruzi phosphomannomutase and mannose-1-phosphate guanylyltransferase assay. The class given is functional. The note with it: 10 µM.
The target of experiment [6] is T2, Arginase-2, mitochondrial (Homo sapiens) (UniProt P78540).
T2 sequence (whole entry): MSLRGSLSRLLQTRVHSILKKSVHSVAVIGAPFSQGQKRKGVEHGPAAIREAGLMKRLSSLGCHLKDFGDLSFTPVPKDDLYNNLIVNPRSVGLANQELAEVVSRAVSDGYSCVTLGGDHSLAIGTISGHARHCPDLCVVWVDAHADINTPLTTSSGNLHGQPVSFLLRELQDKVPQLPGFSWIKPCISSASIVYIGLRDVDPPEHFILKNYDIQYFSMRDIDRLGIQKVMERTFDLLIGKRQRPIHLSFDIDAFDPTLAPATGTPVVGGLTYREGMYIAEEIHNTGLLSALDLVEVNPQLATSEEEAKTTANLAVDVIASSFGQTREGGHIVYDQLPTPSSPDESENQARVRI
As to the kind of experiment: in vitro enzyme assay to detect the production of urea directly proportional to the activity of Arginase II. Note: in the data most compounds retested in dose-response had high values. Format: functional. To be noted: 33.3 µM.

The target in experiment [7] is T3, Proteasome subunit beta (Trypanosoma cruzi) (UniProt O96673).
T3 sequence (whole entry): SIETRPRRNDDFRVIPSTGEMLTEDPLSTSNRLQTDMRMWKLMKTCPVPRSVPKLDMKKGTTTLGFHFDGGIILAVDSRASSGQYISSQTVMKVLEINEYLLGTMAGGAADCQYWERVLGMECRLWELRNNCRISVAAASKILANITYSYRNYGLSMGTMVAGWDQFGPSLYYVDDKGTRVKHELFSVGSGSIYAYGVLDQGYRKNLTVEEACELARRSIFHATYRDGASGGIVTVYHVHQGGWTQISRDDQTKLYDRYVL
As to the kind of experiment: Trypanosoma cruzi proteasome chymotrypsin-like activity (TcProtChymo) assay. Note: in the data most compounds retested in dose-response had high values. Format: functional. The note with it: 9.37 µM.

The species named for experiment [8] is Homo sapiens. In words: To identify inhibition of the IFN signalling (Jak-Stat) pathway via expression of an eGFP reporter gene under the control of an IFN-stimulated response element (ISRE) containing MxA promoter. Format: functional. The note with it: 30 µM.
Experiment [9] has as its target T4, Tyrosyl-tRNA synthetase, putative (Trypanosoma cruzi (strain CL Brener)) (UniProt Q4DSP6).
T4 sequence (whole entry): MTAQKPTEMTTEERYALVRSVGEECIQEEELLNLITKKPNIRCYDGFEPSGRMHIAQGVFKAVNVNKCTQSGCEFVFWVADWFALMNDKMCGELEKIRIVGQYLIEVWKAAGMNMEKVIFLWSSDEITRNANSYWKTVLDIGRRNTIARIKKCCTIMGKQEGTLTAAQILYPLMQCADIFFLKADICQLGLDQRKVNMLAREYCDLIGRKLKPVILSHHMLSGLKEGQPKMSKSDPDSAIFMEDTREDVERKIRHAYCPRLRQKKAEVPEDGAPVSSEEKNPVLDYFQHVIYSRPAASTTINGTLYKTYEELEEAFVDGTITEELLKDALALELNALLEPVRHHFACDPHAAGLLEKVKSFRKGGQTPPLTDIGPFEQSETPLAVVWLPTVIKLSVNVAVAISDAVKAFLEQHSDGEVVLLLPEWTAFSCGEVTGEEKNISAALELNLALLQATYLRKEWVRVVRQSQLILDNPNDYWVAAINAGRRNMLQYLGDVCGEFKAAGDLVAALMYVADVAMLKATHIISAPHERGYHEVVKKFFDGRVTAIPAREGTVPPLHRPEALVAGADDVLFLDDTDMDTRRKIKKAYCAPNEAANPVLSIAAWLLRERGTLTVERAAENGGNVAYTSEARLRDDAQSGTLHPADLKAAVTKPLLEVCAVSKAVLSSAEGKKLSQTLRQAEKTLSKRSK
As to the kind of experiment: Trypanosoma cruzi tyrosyl tRNA synthetase (TcYRS) _High Tyrosine SOP. Note: in the data most compounds retested in dose-response had high values. Format: functional. The note with it: 30 µM.

Experiment [10] addresses T4, Tyrosyl-tRNA synthetase, putative (Trypanosoma cruzi (strain CL Brener)). In words: Trypanosoma cruzi tyrosyl tRNA synthetase (TcYRS) SOP. Format: functional. The note with it: 30 µM.
The target in experiment [11] is Chromo domain-containing protein 1 (Saccharomyces cerevisiae (strain ATCC 204508 / S288c) (Baker's yeast)) (UniProt P32657). In words: ScCHD-1 Enzyme Inhibition Assay. Note: in the data most compounds retested in dose-response had high values. Format: functional. The note with it: 30 µM.
Sequence of Chromo domain-containing protein 1 (Saccharomyces cerevisiae (strain ATCC 204508 / S288c) (Baker's yeast)) (P32657 whole entry, the tested form may be a part): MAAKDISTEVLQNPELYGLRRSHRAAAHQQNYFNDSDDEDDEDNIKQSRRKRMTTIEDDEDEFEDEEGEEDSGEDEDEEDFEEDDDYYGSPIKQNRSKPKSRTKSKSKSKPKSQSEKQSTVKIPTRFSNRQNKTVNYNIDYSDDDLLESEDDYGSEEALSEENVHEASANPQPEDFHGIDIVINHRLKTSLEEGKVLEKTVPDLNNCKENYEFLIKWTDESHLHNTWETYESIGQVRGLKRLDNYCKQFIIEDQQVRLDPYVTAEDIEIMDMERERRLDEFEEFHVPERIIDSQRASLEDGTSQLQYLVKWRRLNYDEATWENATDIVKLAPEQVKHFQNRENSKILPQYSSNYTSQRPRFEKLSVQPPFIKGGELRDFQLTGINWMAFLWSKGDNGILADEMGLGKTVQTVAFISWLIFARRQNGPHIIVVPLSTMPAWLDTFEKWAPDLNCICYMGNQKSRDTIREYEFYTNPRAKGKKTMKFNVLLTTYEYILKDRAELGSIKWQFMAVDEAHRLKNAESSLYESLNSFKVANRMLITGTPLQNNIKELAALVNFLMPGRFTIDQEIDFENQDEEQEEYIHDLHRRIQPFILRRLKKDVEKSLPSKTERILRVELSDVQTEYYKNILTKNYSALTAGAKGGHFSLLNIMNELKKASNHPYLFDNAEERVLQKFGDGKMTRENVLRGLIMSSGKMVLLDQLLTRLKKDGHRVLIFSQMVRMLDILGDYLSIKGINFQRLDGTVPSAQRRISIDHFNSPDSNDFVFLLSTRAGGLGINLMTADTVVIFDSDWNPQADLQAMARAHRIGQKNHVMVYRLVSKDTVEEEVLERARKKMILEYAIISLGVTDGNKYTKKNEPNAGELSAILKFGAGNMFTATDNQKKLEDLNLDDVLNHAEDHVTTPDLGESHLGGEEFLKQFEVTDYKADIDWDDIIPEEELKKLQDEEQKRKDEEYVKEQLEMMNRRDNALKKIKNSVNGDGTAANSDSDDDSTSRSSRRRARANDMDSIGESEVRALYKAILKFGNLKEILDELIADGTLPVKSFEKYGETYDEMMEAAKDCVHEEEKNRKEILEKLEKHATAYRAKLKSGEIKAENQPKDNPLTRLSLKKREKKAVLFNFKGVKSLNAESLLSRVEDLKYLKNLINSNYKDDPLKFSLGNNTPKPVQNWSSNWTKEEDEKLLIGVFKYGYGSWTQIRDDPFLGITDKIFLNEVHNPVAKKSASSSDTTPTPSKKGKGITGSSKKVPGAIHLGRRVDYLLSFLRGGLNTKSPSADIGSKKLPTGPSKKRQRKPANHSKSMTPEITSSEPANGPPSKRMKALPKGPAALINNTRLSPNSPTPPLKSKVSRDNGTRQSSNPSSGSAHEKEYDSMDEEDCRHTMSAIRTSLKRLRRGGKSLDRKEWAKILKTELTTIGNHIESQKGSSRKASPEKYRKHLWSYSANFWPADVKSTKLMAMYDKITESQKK

Sequence of Protein translocase subunit SecA (Escherichia coli (strain K12)) (P10408 whole entry): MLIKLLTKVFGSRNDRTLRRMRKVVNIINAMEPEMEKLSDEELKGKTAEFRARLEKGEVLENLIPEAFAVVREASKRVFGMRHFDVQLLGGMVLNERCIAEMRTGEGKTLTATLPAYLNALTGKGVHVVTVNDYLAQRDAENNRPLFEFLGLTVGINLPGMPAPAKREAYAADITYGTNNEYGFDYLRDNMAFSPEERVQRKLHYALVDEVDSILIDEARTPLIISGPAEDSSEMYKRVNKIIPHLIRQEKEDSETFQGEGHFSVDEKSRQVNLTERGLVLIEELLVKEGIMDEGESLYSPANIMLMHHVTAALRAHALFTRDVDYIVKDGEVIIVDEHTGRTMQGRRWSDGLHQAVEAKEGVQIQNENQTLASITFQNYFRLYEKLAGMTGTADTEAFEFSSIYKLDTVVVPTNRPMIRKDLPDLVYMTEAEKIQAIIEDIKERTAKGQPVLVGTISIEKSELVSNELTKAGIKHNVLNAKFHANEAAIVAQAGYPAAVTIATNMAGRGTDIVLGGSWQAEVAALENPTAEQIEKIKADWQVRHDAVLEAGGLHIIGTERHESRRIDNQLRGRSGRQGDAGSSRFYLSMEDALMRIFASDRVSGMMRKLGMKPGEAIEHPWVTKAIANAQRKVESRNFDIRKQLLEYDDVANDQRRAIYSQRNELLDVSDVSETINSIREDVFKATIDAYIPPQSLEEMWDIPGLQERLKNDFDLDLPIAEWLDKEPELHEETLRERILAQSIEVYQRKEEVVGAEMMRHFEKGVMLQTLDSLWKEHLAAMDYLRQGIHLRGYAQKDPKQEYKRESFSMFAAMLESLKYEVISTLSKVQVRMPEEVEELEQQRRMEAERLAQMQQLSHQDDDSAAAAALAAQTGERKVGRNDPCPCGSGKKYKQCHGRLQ

For `Cc1cc(F)ccc1S(=O)(=O)NCc1cccc(C(=O)N2CCCC2)c1`, the Percent Effect is -5.18% in [1]; 15.6% in experiment [2]; 2.25% in [3]; 0.935% in [4]; 2.64% in experiment [5]; -12% in experiment [6]. Moreover, the Percent Effect in experiment [7] is 2.34%; in experiment [8] it was 26.5%; in experiment [9] it was 6.67%; in experiment [10], 9.41%; in experiment [11] it was -12.9%.
As for `Cc1noc(NC(=O)c2ccc(Br)cc2)n1`, the Percent Effect is -5.08% in experiment [1]; 26.3% in experiment [2]; -4.88% in experiment [3]; 4.49% in experiment [4]; 6.44% in [5]; 1.44% in experiment [6]. The Percent Effect in experiment [7] is 16.3%; in experiment [8], 70%; in experiment [9] it was 8.37%; in [10] it was 28.4%; in [11] it was -5.14%.
For the molecule `CCc1cc(N2CCCNCC2)n2nc(C)c(C)c2n1`, the Percent Effect was -1.91% in experiment [1]; 8% in experiment [2]; 2.19% in [3]; 2.6% in experiment [4]; -3.41% in [5]; 3.65% in [6]. The Percent Effect in [7] is 16%; in [8], 12.2%; in [9], 1.64%; in [10], 11.1%; in [11], -6.23%.
As to `CN(Cc1nnc(C2CC2)n1C)C(=O)c1ccnc(OC2CCC2)c1`, the Percent Effect was -5.02% in experiment [1]; 2.7% in [2]; 2.08% in experiment [3]; 2.83% in experiment [4]; 3.09% in [5]; 1.43% in [6]. The Percent Effect in experiment [7] was 6.21%; in [8], -9.69%; in experiment [9], 0.529%; in [10] it was -2.44%; in [11], -2.68%.
For the molecule `O=C(c1cscn1)N1CC[C@]2(C[C@@H](OCCN3CCCC3)CO2)C1`, the Percent Effect in [1] is -1.81%; in experiment [2] it was 13.3%; in [3] it was 1.02%; in experiment [4] it was -2.21%; in experiment [5], -2.95%; in [6], -0.699%. The Percent Effect in experiment [7] is 11.4%; in experiment [8], 7.58%; in experiment [9], 5.32%; in [10] it was 14.1%; in experiment [11], -0.0589%.
For `CCn1c(C)nnc1CN(C)C1CCN(Cc2cnc(C)cn2)C1` (stereo unspecified), the Percent Effect in [1] was -3.27%; in experiment [2], 10.8%; in [3], -13.9%; in [4], 0.873%; in experiment [5], -0.88%; in experiment [6] it was -2.73%. Also, the Percent Effect was 7.81% in [7]; 16.2% in [8]; 8.6% in experiment [9]; 18.5% in experiment [10]; -7% in experiment [11].
As for `CC(C)N(C)Cc1cn2c(n1)CN(C(=O)Cc1ccsc1)CC2`, the Percent Effect in experiment [1] is -5.71%; in experiment [2] it was 2.74%; in [3], 3.83%; in [4], 1.25%; in experiment [5], -2.78%; in experiment [6], -2%. The Percent Effect in experiment [7] is 7.28%; in [8], -1.74%; in experiment [9] it was 5.21%; in experiment [10], 6.17%; in experiment [11], -0.437%.
For the molecule `Cc1cc(Nc2nc(C)cs2)nc(C2CCCCN2CCO)n1` (stereo unspecified), the Percent Effect in experiment [1] was -0.14%; in [2], 1.35%; in experiment [3] it was -0.107%; in [4], -8.52%; in experiment [5], 7.12%; in experiment [6], -5.34%. Besides, the Percent Effect in experiment [7] was 13.9%; in experiment [8], -9.01%; in [9], 4.3%; in experiment [10], 11.7%; in [11], -23.2%.
Turning to `CCn1cnnc1C1CCN(C(=O)c2cccc3c2ccn3C)CC1`, the Percent Effect is -5.72% in [1]; 18.2% in experiment [2]; -2.51% in experiment [3]; 0.647% in experiment [4]; 3.37% in [5]; -4.63% in experiment [6]. Also, the Percent Effect is 7.43% in experiment [7]; -1.75% in experiment [8]; 7.77% in [9]; 24.4% in experiment [10]; -13.2% in experiment [11].
Regarding `CNC(=O)c1cc2c(nc1NC(C)C)CCN(C(=O)NC(C)C)CC2`, the Percent Effect in experiment [1] is -2.44%; in experiment [2], 0%; in experiment [3] it was -4.24%; in [4], -6.22%; in experiment [5], -2.64%; in experiment [6], -0.744%. The Percent Effect in experiment [7] was -2.83%; in [8], -8.82%; in experiment [9], 6.45%; in [10], 6.17%; in [11] it was -0.531%.
With `CN(Cc1ccco1)C(=O)CN1CCCC(Cn2cncn2)C1` (stereo unspecified), the Percent Effect was -2.53% in [1]; 5.26% in [2]; -6.77% in [3]; 10.4% in [4]; 3.64% in [5]; 2.16% in [6]. Moreover, the Percent Effect in [7] is 15%; in experiment [8] it was -16.1%; in [9] it was 5.42%; in experiment [10], 11.1%; in experiment [11] it was -6.09%.
